Screening data (PubChem)
The list is not random: actives were taken first. Their share in the collection is about 3.8%.
Nrf2 block = inhibitors of Nrf2 signaling | Potency, µM (series often up to 46 µM), without a hit: at the highest dose activity change, negative = inhibition, most hits filed as inhibitors | A549 ARE-Fluc reporter, luciferase luminescence, 18-24 h | 360,000 compounds, 2.1% hits; note: % is set by controls: 0 for no effect and ±100 for the full control effect; nearly all actives have a fitted effect of over 60% in size
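Quantitative HTS in A549 cells stably bearing an antioxidant response element-firefly luciferase construct. Inhibition of Nrf2-driven transcription was scored by luminescence after 18-24 h of compound exposure at 37 °C.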
HepG2 tox = HepG2 cytotoxicity, counter-screen for TGF-b inhibitors | HepG2 CAGA-GFP viability, ATP luminescence, 18 h | Potency, µM (doses to about 46.1 µM), for the others: top-dose activity change, negative = cytotoxicity, actives largely listed as cytotoxic | 410,000 compounds, 0.76% hits | AID 588856
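CellTiter-Glo luminescence gave cytotoxicity after 18 hours at 37 degrees C. The cells were HepG2 CAGA-GFP in 1% FBS DMEM, stimulated with 500 pg/mL TGF-beta after compound addition. %Activity was normalised to no-cell wells (complete cell-killing) and DMSO (no toxicity), and curves were fitted and classified.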
A549 tox-1 = A549 cytotoxicity, counter-screen for Nrf2 inhibitors. Potency, µM (series often up to 46 µM), inactives show at the highest dose activity change, negative = cytotoxicity, actives largely listed as inhibitors. 390,000 compounds, 0.16% hits. A549 ARE-Fluc cells, CellTiter-Fluor viability, 18-24 h; note: % is set by controls: 0 for no effect and ±100 for the full control effect
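Cytotoxicity counterscreen: CellTiter-Fluor fluorescence was measured in A549 ARE_Fluc cells after 18-24 h of compound exposure in a concentration series. The subsequent BugLite luminescent read reports ARE-luciferase activity.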
ATXN2 expr inh = inhibitors of ATXN2 expression; HEK-293 ATXN2-luciferase reporter, luminescence, 24 h; Potency, µM (top dose mostly 57 µM), for inactives: top-dose activity change, negative = inhibition, hits mostly inhibitors; 360,000 compounds, 0.72% hits; note: % is set by controls: 0 for no effect and ±100 for the full control effect; nearly all actives have a fitted effect of over 55% in size
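qHTS (up to 57 uM final) was run with 24 h compound exposure of reporter cells at 37 °C. Each well was multiplexed: SteadyGlo luminescence measured ATXN2-luciferase expression after a fluorogenic Gly-Phe-AFC viability readout (25 uM final).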
ATXN viability = cell viability loss in ATXN counter-screen. S2 cells (HEK-293 line with an ATXN2-luciferase reporter) viability, CellTiter-Fluor protease fluorescence, 24 h. Potency, µM (top dose mostly 56.7 µM), usual class: cytotoxic. 400,000 compounds, 0.49% hits; note: nearly all actives have a fitted effect of over 40% in size
TGFb SMAD3 inh = inhibitors of TGF-b signaling; HepG2 CAGA-GFP TGF-b/SMAD3 reporter, GFP fluorescence, 18 h; TGF-beta stimulated, 500 pg/mL final; Potency, µM (top dose mostly 46.1 µM), for the others: top-dose activity, negative = inhibition, actives largely listed as inhibitors; 410,000 compounds, 1.2% hits; AID 588855; note: % is set by controls: 0 for no effect and ±100 for the full control effect; nearly all actives have a fitted effect of over 65% in size
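TGF-beta reporter screen: HEPG2 CAGA-GFP, 1% FBS, 500 pg/mL TGF-beta final, 18 h; per-cell GFP summed per well; curves fitted and categorized by class.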
FLuc enzyme inh = blocks purified firefly luciferase in Nrf2 counterscreen; AID 720522; 1,400 compounds, 4% hits; purified firefly luciferase, luminescence inhibition; Potency, µM (top dose mostly 57.5 µM), without a hit: at the highest dose activity change, negative = inhibition, actives largely listed as inhibitors; shares compounds with Nrf2 block; note: % is set by controls: 0 for no effect and ±100 for the full control effect; nearly all actives have a fitted effect of over 65% in size
Target sequence (P08659 whole entry, looked up): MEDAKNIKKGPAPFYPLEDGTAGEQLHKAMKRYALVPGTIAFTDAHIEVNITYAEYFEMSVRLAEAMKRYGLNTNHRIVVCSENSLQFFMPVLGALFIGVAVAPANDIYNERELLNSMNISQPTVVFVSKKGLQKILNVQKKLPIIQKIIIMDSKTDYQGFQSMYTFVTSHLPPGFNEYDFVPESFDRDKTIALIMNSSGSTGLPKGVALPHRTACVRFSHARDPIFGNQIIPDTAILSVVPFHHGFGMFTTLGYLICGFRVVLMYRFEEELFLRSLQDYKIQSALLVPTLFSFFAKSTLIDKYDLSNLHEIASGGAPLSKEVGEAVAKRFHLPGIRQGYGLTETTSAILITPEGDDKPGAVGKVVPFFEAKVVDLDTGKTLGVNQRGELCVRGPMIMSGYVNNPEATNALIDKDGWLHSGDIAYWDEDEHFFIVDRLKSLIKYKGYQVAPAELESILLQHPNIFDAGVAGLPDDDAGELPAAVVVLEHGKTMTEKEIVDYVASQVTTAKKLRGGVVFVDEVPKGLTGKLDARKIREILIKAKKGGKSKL
A549 tox-2 = A549 cytotoxicity, Nrf2 inhibitor counterscreen | Potency, µM (titrated, usually from 46.1 µM), for inactives: at the highest dose activity change, negative = cytotoxicity, hits mostly inhibitors | 1,400 compounds, 2% hits | A549 ARE-Fluc cells, cytotoxicity counterscreen | shares compounds with Nrf2 block | AID 720523;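 note: cells exposed to compounds for 18 to 24 hours; % is set by controls: 0 for no effect and ±100 for the full control effect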
ARE-Fluc inh = confirmation of Nrf2 inhibitors in A549 ARE reporter cells; shares compounds with Nrf2 block; A549 ARE-firefly luciferase reporter, luminescence; Potency, µM (doses to about 46.1 µM), for inactives: at the highest dose activity change, negative = inhibition, hits mostly inhibitors; 1,400 compounds, 74% hits; note: % is set by controls: 0 for no effect and ±100 for the full control effect; nearly all actives have a fitted effect of over 65% in size
Active calls of the source: *. Calls come from the whole dose curve; as a rule, active = well fitted curve in the direction sought with a large enough effect; inconclusive = small, poorly fitted or top-dose-only effect, or another doubt; inactive = no such curve, though single readings can be large; an effect the other way counts as inactive or inconclusive. Potency is the fitted concentration of half-maximal effect.

Cc1ccc2scc(N3CCN(c4ccc(F)cc4)CC3)c(=O)c2c1 was read as HepG2 tox -15.6%, A549 tox-1 inconclusive, ATXN2 expr inh -20.0%, ATXN viability inconclusive and TGFb SMAD3 inh -9.3%.
Screening CC(=O)O[C@]1(C(C)=O)CCC2C3C=C(C)C4=CC(=O)CC[C@]4(C)C3CC[C@@]21C (stereo not given in full) returned Nrf2 block 0.259µM*, HepG2 tox -0.4%, A549 tox-1 -6.7%, ATXN viability inactive, TGFb SMAD3 inh 6.2%, FLuc enzyme inh -11.1%, A549 tox-2 -8.3% and ARE-Fluc inh 1.16µM*.
C=CCOc1ccc(CN(C)C(=O)c2ccc(CNS(=O)(=O)c3ccc(C)c(C)c3)cc2)cc1 was read as Nrf2 block 9.2µM*, HepG2 tox -16.7%, A549 tox-1 inconclusive, ATXN2 expr inh -19.5%, ATXN viability inactive, TGFb SMAD3 inh inconclusive, FLuc enzyme inh 0.4%, A549 tox-2 -25.0% and ARE-Fluc inh inconclusive.
For CCN(CC)C(=O)Cn1cc([N+](=O)[O-])cc1[N+](=O)[O-] the results were Nrf2 block 7.7%, HepG2 tox -0.1%, A549 tox-1 -2.2%, ATXN2 expr inh 4.1%, ATXN viability inactive and TGFb SMAD3 inh -7.4%.
For Cc1ccc(Cc2c(-c3ccc(Br)cc3)nc3cc(C)ccn23)cc1 the results were HepG2 tox 1.4%, ATXN2 expr inh 54.0%, ATXN viability inconclusive and TGFb SMAD3 inh 12.7%.
`COc1ccc(CNC(=O)c2cccc(N3CCCS3(=O)=O)c2)cc1OC` gave Nrf2 block 2.59µM*, HepG2 tox -10.5%, A549 tox-1 -10.4%, TGFb SMAD3 inh 3.3%, FLuc enzyme inh -1.3%, A549 tox-2 -0.5% and ARE-Fluc inh inconclusive.
For O=C(Cn1cnc2ccccc21)Nc1ccc(SC(F)F)cc1 the results were Nrf2 block 4.11µM*, HepG2 tox 0.0%, A549 tox-1 -17.2%, ATXN2 expr inh -17.6%, ATXN viability inactive, TGFb SMAD3 inh -23.7%, FLuc enzyme inh -19.5%, A549 tox-2 -1.5% and ARE-Fluc inh inconclusive.
Cc1cc(OCc2nc(N)nc(N)c2-c2ccc(Cl)c(Cl)c2)ccc1[N+](=O)[O-] was read as Nrf2 block 8.2µM*, HepG2 tox -37.4%, A549 tox-1 16.6%, ATXN2 expr inh inconclusive, ATXN viability inactive, TGFb SMAD3 inh inconclusive, FLuc enzyme inh -9.8%, A549 tox-2 -3.9% and ARE-Fluc inh 14.6µM*.
`Cc1cccc2nc(-c3ccccn3)c(Nc3ccc(F)cc3)n12` gave Nrf2 block 16.4µM*, HepG2 tox -52.7%, A549 tox-1 inconclusive, ATXN2 expr inh 17.8µM* and TGFb SMAD3 inh inconclusive.
Screening O=c1c2c(nc3c(-c4ccc(Cl)cc4)c[nH]n13)CCCC2 returned Nrf2 block 7.94µM*, HepG2 tox -21.9%, A549 tox-1 -11.9%, ATXN2 expr inh 15.8µM*, ATXN viability inconclusive, TGFb SMAD3 inh inconclusive, FLuc enzyme inh -15.9%, A549 tox-2 -16.2% and ARE-Fluc inh 6.51µM*.
`COc1ccc2ccccc2c1CN1CCc2nnc(C(NS(C)(=O)=O)C(C)C)n2CC1` (stereo not given) gave ATXN viability inactive.
`Cc1cccc(C(=O)NC(=O)Nc2ccc(-n3nc(C(F)(F)F)cc3C(F)(F)F)cc2)c1` gave Nrf2 block 6.1%, HepG2 tox 1.4%, A549 tox-1 3.3%, ATXN2 expr inh 14.7%, ATXN viability inactive and TGFb SMAD3 inh -4.7%.
Screening O=C(NC1CCCCC1)C(c1cccnc1)N(CCc1ccccc1)C(=O)Cc1cccs1 (stereo not given) returned Nrf2 block 10.9%, HepG2 tox 2.3%, A549 tox-1 3.3%, ATXN2 expr inh -5.4%, ATXN viability inactive and TGFb SMAD3 inh 9.8%.
Screening Cc1ccc(NC(=O)N2CCc3c([nH]c4ccccc34)C2c2ccccc2F)c(Cl)c1 (stereo not given) returned Nrf2 block inconclusive, HepG2 tox -17.8%, A549 tox-1 2.2%, ATXN2 expr inh 47.5%, ATXN viability inactive and TGFb SMAD3 inh -13.2%.
For CCCCC(=O)O[C@]1(C(=O)CO)CC[C@H]2[C@@H]3CCC4=CC(=O)CC[C@]4(C)[C@H]3[C@@H](O)C[C@@]21C the results were Nrf2 block 0.0164µM*, HepG2 tox -27.2%, A549 tox-1 -8.4%, ATXN2 expr inh -6.9%, ATXN viability inactive, TGFb SMAD3 inh -1.7%, FLuc enzyme inh -0.7%, A549 tox-2 -13.9% and ARE-Fluc inh 0.013µM*.
`COc1ccc(NC(=O)CSc2nc(-c3ccco3)cc(C(F)(F)F)n2)cc1Cl` gave Nrf2 block 7.31µM*, HepG2 tox -17.9%, A549 tox-1 -10.2%, TGFb SMAD3 inh -10.1%, FLuc enzyme inh -0.5%, A549 tox-2 -4.8% and ARE-Fluc inh 20.6µM*.
CCOc1ccc(-n2c(=O)c3c(C)c(C(=O)N(C)C)sc3n(CC(=O)Nc3c(C)cc(C)cc3C)c2=O)cc1 was read as HepG2 tox 12.7%, A549 tox-1 1.3% and TGFb SMAD3 inh 2.3%.
`Cc1nc2ccc(NC(=O)c3ccc(Cl)c(S(=O)(=O)N(C)c4ccccc4)c3)cc2s1` gave Nrf2 block 3.26µM*, HepG2 tox -13.2%, A549 tox-1 -23.4%, ATXN2 expr inh inconclusive, ATXN viability inconclusive, TGFb SMAD3 inh -21.1%, FLuc enzyme inh -15.9%, A549 tox-2 -15.4% and ARE-Fluc inh inconclusive.
